The campaign covered roughly 69,000 compounds. About 8,600 (12%) showed an effect of 50% or more. Many of the other results were omitted from the sample, so strong results are more common in it than they were.
Test system: Plasmodium berghei
Test: Screen against P. berghei liver stage (PbLuc), transformed with Luciferase, at 10uM
Format: functional, HepG2
Conditions: tested at 10 uM

| SMILES | INHIBITION [%] |
| --- | --- |
| Cc1cc2n(n1)CC(CNCCc1cnn(C)c1)CN2 (centres undefined) | 54.3 |
| COCCOC(=O)N1CCn2nc(CN(C)Cc3nccs3)cc2C1 | 36.7 |
| CC(Cn1cncn1)NC(=O)NCC(C)(C)Cc1ccccc1 (centres undefined) | 39.8 |
| CCc1nc2c(N3CCC4(CC3)CC(=O)N(CC)C4)ncnc2o1 | 26.8 |
| Cc1cc(N2CCN(Cc3nccn3C)CC2)cc(C)n1 | 4.92 |
| CNC(=O)N1CCc2cc(C(=O)NCC3CC3)c(NC(C)C)nc2CC1 | -114 |
| CC(C)c1nnc2n1CC(CNCc1nc3ccccc3o1)CC2 (centres undefined) | 13 |
| Cc1nccn1-c1ccc(C(C)NCCc2ccccn2)cc1 (centres undefined) | 62.8 |
| O=C(c1nc(=O)[nH][nH]1)N1CCCC(c2cc(C(F)(F)F)[nH]n2)C1 (centres undefined) | 29.1 |
| CN(C)CCn1c2c(ccc1=O)CC(NCc1cccnc1)CC2 (centres undefined) | 34.9 |
| COCCN1C(=O)[C@]2(CC[C@@H]3CN(C(=O)NC4CCCC4)C[C@@H]32)N=C1C | 20.2 |
| CN(C(=O)c1cccc(C#N)c1)c1nnc(C2CCOC2)s1 (centres undefined) | 24.45 |
| Cn1nc2c(cc1=O)CN(c1nc3ccccc3s1)CC2 | -80.7 |
| O=c1cc2c(nn1CN1CCN(c3ccccc3)CC1)CCC2 | 16.6 |
| CCc1nc(C2CCCN2C(=O)c2ccc3c(c2)nnn3C)no1 (centres undefined) | 62.6 |
| Cc1cc(C)nc(N2CCOC(c3cc(CCO)[nH]n3)C2)n1 (centres undefined) | 2.99 |
| CNC(=O)c1cccnc1NCc1ccc(Cn2ccnc2)cc1 | 85.7 |
| CCOc1ccc(Cl)c(C(=O)N2CCCN(CC(N)=O)CC2)n1 | 47 |
| Cc1nnc(CN(C)CC(=O)NC(C)(C)c2ccc(F)cc2)n1C | 10.1 |
| CC(C)(C)CCNC(=O)c1ccc(Cl)c(NS(C)(=O)=O)c1 | -3.81 |
| CNc1cc(N2CCCC2CNCc2ccc(C)o2)ncn1 (centres undefined) | -0.448 |
| CCOCC1CN(CCOc2ccc(Cl)cc2)Cc2c1cnn2C (centres undefined) | 19.8 |
| CC(=O)N1N=C(c2ccncc2)OC1C(=O)N(C)CCc1ccccc1 (centres undefined) | 0.618 |
| CC(C)N(C)Cc1cncc2c1CCN(C(=O)c1ccc[nH]1)C2 | 29 |
| c1cc(CNCc2ccc3c(c2)CCO3)cc(N2CCOCC2)n1 | -1.58 |

| SMILES | INHIBITION [%] |
| --- | --- |
| O=C1CCC(CCC(=O)N2CCC2c2cccs2)=NN1 (centres undefined) | 11.2 |
| CN(Cc1ccn[nH]1)C(=O)CCC(=O)NC1CCCC1 | 31.2 |
| CC(C)Nc1cc(N2CCCC3(CN(C)C(=O)O3)C2)ncn1 (centres undefined) | 17.4 |
| CCS(=O)(=O)c1ccccc1N1CCC(N)CC1 | 31.8 |
| Cc1nc(Nc2ncccn2)cc(C2CN(C(=O)c3cccnc3)C2)n1 | 37.6 |
| COc1ccc(CN2CCC=C(C(C)NC(C)=O)C2)cc1 (centres undefined) | 83.2 |
| Cc1ccc(C(=O)N2CCN(CCCSCC#N)CC2)o1 | 0.139 |
| COc1ncccc1N(C)C(=O)Cn1cc(-c2ccccc2)nn1 | 4.34 |
| COc1cc(OC)c2nc(NCCN3CCNC3=O)cc(C)c2c1 | 7.92 |
| Cc1cc2cc(C(=O)N3C[C@H](O)[C@]4(CCCO4)C3)ccc2o1 | 15.9 |
| Cc1nc(CN2C[C@@H]3CN(c4ncccn4)C[C@@H]3C2=O)cs1 | -12.1 |
| CC(C)NC(=O)c1nc(COc2ccc3c(c2)OCO3)no1 | 32.8 |
| CN(C)C(=O)[C@H]1C[C@H]2[C@H](CCN2Cc2ccc3c(c2)OCO3)O1 | 18.5 |
| Cc1cccc(C(=O)N2CCCSCC2CN2CCCC2)c1 (centres undefined) | -19.7 |
| COc1cc(OC)cc(N2CCC(NC(=O)c3ccc[nH]3)CC2)c1 | 50.5 |
| CNC(=O)[C@H]1C[C@H]2CN(C(=O)NC(C)C)C[C@@H]1O2 | 57.5 |
| O=C(CCn1ccnc1)N1CCCC(n2cncn2)C1 (centres undefined) | 49 |
| CC(Nc1cccc(CN2CCOC2=O)c1)C(=O)NC(=O)NC(C)(C)C (centres undefined) | 3.75 |
| CCCc1cc(=O)n(CC(N)=O)c(-n2nc(C)cc2C)n1 | 81.3 |
| CC(C)n1nc2c(cc1=O)CN(CC(=O)N(C)c1nccs1)CC2 | 17.1 |
| CCC1(C)Cc2ccccc2-c2nc(NCCO)nc(O)c21 (centres undefined) | 20.9 |
| CCc1nccn1CCNC1CCN(c2nc3ccc(Cl)cc3s2)CC1 | 78.1 |
| CCc1cc(N2CCC(NCCc3ccc(C)o3)CC2)nc(C)n1 | 21.3 |
| CN(CCCc1ccccc1)C(=O)CCc1nc(-c2nnc[nH]2)no1 | 22 |
| Cn1c(CCCNC(=O)Nc2cn[nH]c2)nc2ccccc21 | -7.66 |

| SMILES | INHIBITION [%] |
| --- | --- |
| COCCNc1ccccc1CNC(=O)NCc1nc(C)c(C)s1 | 72 |
| O=C(Cc1ccc2c(c1)CCCC2)Nc1cccnc1N1CCSCC1 | 53.5 |
| CCNc1nc2cn(-c3ccc(CC)cc3)c(=O)c-2c[nH]1 | -14.245 |
| N#Cc1ccccc1Cn1cncn1 | 25.3 |
| O=C1[C@@H]2CN(Cc3cc4ccccc4o3)C[C@]2(C(=O)O)CN1CC1CC1 | 79.8 |
| Cc1nc(C)n(CC2CCCN(c3ncnc4ccccc34)C2)n1 (centres undefined) | 88.2 |
| CN1C(=O)CC(C(=O)O)C12CCN(c1ccc3cccc(Cl)c3n1)CC2 (centres undefined) | -0.273 |
| O=C(c1ccnnc1)N1C[C@H]2CCC[C@@]2(COCc2ccccn2)C1 | 31.1 |
| CC(C)(C)c1nc(CN(Cc2ccccc2F)C2CCCCC2)no1 | 35.3 |
| COCCCn1ccc(NS(=O)(=O)c2cc(C)c(F)cc2F)n1 | -15.3 |
| O=C([C@H]1COC[C@H]2CN(C3CCCC3)C[C@H]21)N1CCCO1 | 71.4 |
| c1c[nH]c2nc(C3CCNC3)nc-2c1 (centres undefined) | 19.3 |
| CN1CCCc2cc(NC(=O)N3CCOC(C(N)=O)C3)ccc21 (centres undefined) | 68.5 |
| c1ccc(C2CCN(c3ncnc4c3CCNC4)CC2)cc1 | 83 |
| CN(C(=O)CN1CCCC1Cc1ccccc1)c1ccccc1 (centres undefined) | 68 |
| Cc1nn(C)c(C)c1CCC(=O)NCC1(C(N)=O)CCOCC1 | 26.4 |
| COc1ccc(C)cc1NC(=O)Nc1cnc(O)nc1O | 0.29 |
| O=C(C1CCC2(CCN(CC3CCOCC3)CC2)O1)N1CCCCO1 (centres undefined) | 38.3 |
| O=S(=O)(c1cnccc1N1CCN(CCO)CC1)N1CCOCC1 | 36.8 |
| CC(NC(=O)NCCc1nc(C(F)(F)F)cs1)C(=O)N(C)C (centres undefined) | -15.5 |
| Cc1cn[nH]c1C1CCCCN1C(=O)CCc1c(C)n[nH]c1C (centres undefined) | 33.7 |
| O=C([C@H]1CC[C@@H]2[C@@H](CCN2C2CCCCC2)O1)N1CCOCC1 | 20.6 |
| Cc1noc(C)c1S(=O)(=O)NCC(O)c1ccc2c(c1)CCO2 (centres undefined) | 42.3 |
| O=c1[nH]nc(CNCc2ccc(OC34CCCN(CC3)C4)cc2)[nH]1 (centres undefined) | 21.085 |
| COCCN1C(=O)[C@@H]2CC[C@H]1CN(S(=O)(=O)c1ccc(C#N)cc1)C2 | 39.1 |

| SMILES | INHIBITION [%] |
| --- | --- |
| Cn1c(-c2ccccc2Cl)nc2cc(C(=O)NCCOCCO)cnc21 | -50.7 |
| COc1cccc(-c2n[nH]cc2CNC2CCN(C(C)C)CC2)c1 | -59.5 |
| CC(C)n1c(=O)[nH]c2cn(-c3ccc(Br)cc3)c(=O)n21 | -17.3 |
| CN(C)C(=O)[C@H]1CC[C@@H]2[C@@H](CCN2C(=O)N(C)C)O1 | 14.2 |
| O=C(CCC(F)(F)F)N1CCCC2(CCC(=O)N(CC3CC3)C2)C1 (centres undefined) | 59.4 |
| O=C(NCC1(O)COCCN(Cc2cccc(O)c2)C1)c1cscn1 (centres undefined) | -19.7 |
| c1ccc(COC[C@H]2CC[C@H]3[C@H](CCN3Cc3ccco3)O2)nc1 | 51.3 |
| CN(C)C(=O)c1ccc(-c2cccc3c2CCNC3)cc1 | 33.9 |
| CN(C)c1nccc(N(C)Cc2ncnn2C)n1 | 32 |
| O=C([C@@H]1C[C@@H]2CCN(C3CCOCC3)C[C@@H]2O1)N1CCCC1 | -24.1 |
| CCS(=O)(=O)N1CCOC2(CCCN(c3ccccn3)C2)C1 (centres undefined) | 50.7 |
| c1cc(CNCc2ccnc(N3CCCC3)c2)c2c(c1)OCCCO2 | 98.3 |
| NC(=O)N1C[C@H]2CN(Cc3nccs3)C[C@H]2C1 | 14.8 |
| Cc1ccc(C(=O)N2CC[C@@]3(O)CCN(C(=O)N(C)C)C[C@H]3C2)cc1Cl | 62.8 |
| O=C(Cc1c[nH]c2ncccc12)NCC(O)c1ccccc1F (centres undefined) | 26.05 |
| COc1ccc(C(=O)N2CCCC(n3cncn3)C2)nn1 (centres undefined) | 8.64 |
| CC(C)(Oc1ccc(C(N)=O)cc1)C(=O)N(CCC#N)C1CC1 | 23.3 |
| c1cc(C2CCCN2CC2CC2)n[nH]1 (centres undefined) | -14.2 |
| O=c1cc(N2CCCC2)cnn1Cc1noc(C2CCCO2)n1 (centres undefined) | 47.1 |
| CN(C)S(=O)(=O)N1CCC(c2c(C(N)=O)sc3ccccc23)C1 (centres undefined) | -11.4 |
| CC(=O)N1CCC(c2nccnc2-c2ccc(F)c(F)c2)CC1 | 26.8 |
| CC(=O)N1CCc2cc(Cl)cc(Cl)c2C1 | 37.7 |
| Cc1cccc(N(CC(=O)N2CCCCC2)Cc2ccno2)c1 | 36.2 |
| Cc1cc2c(=O)n3c(nc2s1)CCN(Cc1cnc(C(C)C)nc1)CC3 | 43.7 |
